PubChem BioAssay
Calls of active or inactive are those of the source. Unless noted, the rule behind the calls is not given here.

How the values were obtained:
[1] = A549 cell viability effects, profiling panel, calcein-AM fluorescence, 48 h, basal (AID 1162); conditions: higher = more signal; note: test concentration not given here
[2] = adipocyte viability effects, profiling panel, cell-based, 3T3-L1 adipocytes, calcein-AM fluorescence, 48 h, basal (AID 1163); conditions: 3T3-L1 adipocytes viability, higher = more signal; note: test concentration not given here
[3] = HepG2 cell viability effects, profiling panel, calcein-AM fluorescence, 48 h, basal (AID 1164); conditions: higher = more signal; note: test concentration not given here
[4] = MM1S cell viability effects, profiling panel, calcein-AM fluorescence, 48 h, basal (AID 1165); conditions: higher = more signal;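 note: viability of MM1S multiple myeloma cells under basal unstimulated conditions; test concentration not given here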
[5] = basal RPMI8226 viability, no added stimulus, profiling panel, cell-based, calcein-AM fluorescence, 48 h, PK04 Diversity Set (AID 1166); conditions: RPMI8226 myeloma viability, higher = more signal;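 note: cells grown under basal conditions without added stimulus; test concentration not given here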
[6] = basal HepG2 mitochondrial membrane potential changes, profiling panel, cell-based, JC-1 fluorescence, 24 h, 100 nL compound (AID 1167); conditions: higher = more signal; note: test concentration not given here
[7] = basal 3T3-L1 adipocyte mitochondrial potential changes, profiling panel, cell-based, JC-1 fluorescence, 3T3-L1 adipocytes, 24 h, 100 nL compound (AID 1168); conditions: JC-1 mitochondrial fluorescence, higher = more signal, called active from +8 up or from −8 down; note: test concentration not given here
[8] = basal RPMI8226 mitochondrial membrane potential changes, profiling panel, cell-based, JC-1 fluorescence, 24 h, 100 nL compound (AID 1169); conditions: RPMI8226 myeloma, JC-1 mitochondrial potential fluorescence, higher = more signal; note: test concentration not given here
[9] = basal MM1S mitochondrial membrane potential changes, profiling panel, cell-based, JC-1 fluorescence, 24 h, 100 nL compound (AID 1170); conditions: higher = more signal; note: test concentration not given here
[10] = A549 lung cancer cell viability effects, profiling panel, resazurin fluorescence, 24 h, PK04 Diversity Set (AID 1171); conditions: higher = more signal, called active from +8 up or from −8 down; note: test concentration not given here
[11] = HepG2 liver cancer cell viability effects, profiling panel, resazurin fluorescence, 24 h, PK04 Diversity Set (AID 1172); conditions: higher = more signal; note: test concentration not given here
[12] = basal S. cerevisiae growth modulation, no modifier, primary screen, OD600, strain BY4716, 24 h, basal condition (AID 1173); conditions: OD600, 24 h, higher = more signal, called active from +8 up or from −8 down
[13] = MM1S myeloma cell viability, profiling panel, resazurin fluorescence, basal, 24 h, PK04 Diversity Set (AID 1174); conditions: higher = more signal, called active from +8 up or from −8 down;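 note: MM1S multiple myeloma cell line; test concentration not given here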
[14] = target: Dihydroorotate dehydrogenase (quinone), mitochondrial (Plasmodium falciparum (isolate 3D7)) (UniProt Q08210); assay: PfDHODH enzyme inhibitors, primary screen, biochemical, C-terminal His tag, absorbance 600 nm (AID 1175); conditions: DCIP absorbance 600 nm, higher = more signal, called active from +8 up or from −8 down;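 note: recombinant parasite enzyme with a five histidine tag at its C terminus; test concentration not given here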
Sequence of Dihydroorotate dehydrogenase (quinone), mitochondrial (Plasmodium falciparum (isolate 3D7)) (Q08210 whole entry, looked up): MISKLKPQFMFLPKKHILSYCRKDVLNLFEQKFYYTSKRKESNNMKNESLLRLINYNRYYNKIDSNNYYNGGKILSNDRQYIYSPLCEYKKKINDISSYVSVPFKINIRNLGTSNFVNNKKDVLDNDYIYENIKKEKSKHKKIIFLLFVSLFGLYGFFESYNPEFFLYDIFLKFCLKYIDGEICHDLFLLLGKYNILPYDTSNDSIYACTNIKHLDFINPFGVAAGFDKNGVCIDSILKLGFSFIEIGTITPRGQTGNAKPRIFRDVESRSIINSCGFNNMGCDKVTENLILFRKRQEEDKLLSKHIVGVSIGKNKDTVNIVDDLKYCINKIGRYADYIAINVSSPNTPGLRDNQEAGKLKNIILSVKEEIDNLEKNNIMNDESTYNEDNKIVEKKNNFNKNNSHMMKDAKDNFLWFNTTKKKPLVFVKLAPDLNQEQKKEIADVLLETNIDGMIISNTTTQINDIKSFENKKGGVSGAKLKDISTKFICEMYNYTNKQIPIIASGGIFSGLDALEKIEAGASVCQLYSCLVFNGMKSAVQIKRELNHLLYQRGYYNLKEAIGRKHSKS

[15] = P. aeruginosa biofilm formation inhibitors, primary screen, strain PAO1, LB-PBS medium, absorbance 600 nm (AID 1176); note: test concentration not given here; conditions: P. aeruginosa PAO1 growth/biofilm, A600, 12 h; higher = more signal
[16] = S. cerevisiae RM11-1a growth modifiers, primary screen, strain RM11-1a, OD600, basal, 24 h (AID 1177); conditions: OD600, 24 h, higher = more signal, called active from +8 up or from −8 down;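 note: cultures grown under basal conditions with no added stressor; test concentration not given here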
[17] = E. coli acrAB mutant growth effects, primary screen, E. coli filamentation inducers, strain DRC39, OD650, 24 h (AID 1178); conditions: higher = more signal, called active from +8 up or from −8 down;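 note: growth measured as culture turbidity by optical density at 650 nm; test concentration not given here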
[18] = E. coli acrAB mutant growth effects, primary screen, E. coli filamentation inducers, strain DRC39, OD650, 48 h (AID 1179);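 note: screen aims at cell division blockers that make cells filament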; conditions: E. coli DRC39 delta-acrAB growth, higher = more signal, called active from +8 up or from −8 down
[19] = RPMI8226 myeloma cell viability, profiling panel, resazurin fluorescence, basal, 24 h, PK04 Diversity Set (AID 1180); conditions: higher = more signal;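 note: RPMI8826 multiple myeloma cell line at 5000 cells per well; test concentration not given here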
[20] = target: E3 ubiquitin-protein ligase XIAP (Homo sapiens) (UniProt P98170); assay: XIAP binders, primary screen, biophysical, small-molecule microarray, fluorescence 635 nm (AID 1181); conditions: small-molecule microarray binding, higher = more signal;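 note: score merges 667 nm emission and signal to noise over triplicate slides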
Sequence of E3 ubiquitin-protein ligase XIAP (Homo sapiens) (P98170 whole entry, looked up): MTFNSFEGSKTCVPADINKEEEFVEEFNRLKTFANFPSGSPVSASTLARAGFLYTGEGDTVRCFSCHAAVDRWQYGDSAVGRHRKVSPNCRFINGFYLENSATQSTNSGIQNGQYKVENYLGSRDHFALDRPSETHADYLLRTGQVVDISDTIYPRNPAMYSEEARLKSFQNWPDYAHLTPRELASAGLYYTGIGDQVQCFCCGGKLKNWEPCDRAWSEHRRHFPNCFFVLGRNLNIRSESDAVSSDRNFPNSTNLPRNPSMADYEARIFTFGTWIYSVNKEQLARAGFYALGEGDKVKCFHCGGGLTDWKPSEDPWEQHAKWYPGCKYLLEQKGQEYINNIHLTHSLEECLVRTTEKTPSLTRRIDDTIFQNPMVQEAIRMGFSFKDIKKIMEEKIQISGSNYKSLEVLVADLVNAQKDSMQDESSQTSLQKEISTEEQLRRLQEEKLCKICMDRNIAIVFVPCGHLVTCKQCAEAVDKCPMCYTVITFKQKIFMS

Row | Structure (SMILES) | z-score [1] | z-score [2] | z-score [3] | z-score [4] | z-score [5] | z-score [6] | z-score [7] | z-score [8] | z-score [9] | z-score [10] | z-score [11] | z-score [12] | z-score [13] | composite z-score [14] | z-score [15] | z-score [16] | z-score [17] | z-score [18] | z-score [19] | composite z-score [20]
1 | COc1cc(NN2C(C(O)c3ccccc3)C=CC3C(=O)N(c4ccccc4)C(=O)C32)cc(OC)c1OC (stereo not given) | -0.873 | 0.0146 | 0.253 | 0.673 | 0.0985 | -0.602 | -1.72 (inactive) | 0.179 | -1.41 | -0.381 (inactive) | -1.04 | 0.887 (inactive) | -0.417 (inactive) | -1.37 (inactive) | -0.0751 (inactive) | 0.0729 (inactive) | 0.32 (inactive) | 0.8 (inactive) | -0.827 | 0.219
2 | C=CCOC(=O)[C@H]1[C@@H]2C(=O)O[C@@H](c3ccccc3)[C@@H](c3ccccc3)N2[C@@H](c2ccc(OCCOC(=O)[C@@H]3C[C@@H]4C(=O)NCC(=O)N4[C@@H]3c3ccc(O)cc3)cc2)[C@]12C(=O)Nc1ccc(I)cc12 | -0.566 | -0.907 | -0.368 | -0.0033 | 0.169 | -1.55 | 0.459 (inactive) | -0.688 | -1.1 | -0.148 (inactive) | -0.247 | 0.528 (inactive) | -0.897 (inactive) | 0.31 (inactive) | 2.27 (inactive) | 0.305 (inactive) | -0.641 (inactive) | -0.51 (inactive) | -0.433 | -0.0066
3 | Cc1cc(C)c(C(O)C2C=CC3C(=O)NC(=O)C3N2Nc2ccccn2)c(C)c1 (stereo not given) | -0.948 | -0.397 | 0.359 | 0.22 | 0.066 | -0.767 | -0.363 (inactive) | -0.188 | -0.0615 | -0.875 (inactive) | -1.25 | 0.705 (inactive) | -1.78 (inactive) | 1.41 (inactive) | 0.9 (inactive) | 0.276 (inactive) | -0.579 (inactive) | -0.342 (inactive) | -0.68 | 0.203
4 | [N-]=[N+]=NCc1ccccc1C[C@]1(C(=O)N2CCOCC2)N=C(c2ccc(OCCCO)cc2)O[C@H]1c1ccccc1 | -0.55 | -0.0649 | -1.56 | -2.06 | -4.4 | -0.155 | -0.296 (inactive) | -1.16 | -2.08 | -0.832 (inactive) | -0.552 | -0.34 (inactive) | -2.29 (inactive) | 1.44 (inactive) | -0.537 (inactive) | 0.328 (inactive) | 0.685 (inactive) | 0.694 (inactive) | -4.46 | -0.0884
5 | CN(C)CCCCCCNC(=O)[C@@H]1C[C@@H]2C(=O)N[C@@H](Cc3ccccc3)C(=O)N2[C@@H]1c1cccc(OCCO)c1 | -0.778 | 0.559 | -0.857 | 0.802 | -0.555 | -1.02 | -0.822 (inactive) | 0.0287 | 0.316 | -0.115 (inactive) | -0.272 | -0.117 (inactive) | -0.826 (inactive) | -0.562 (inactive) | -0.695 (inactive) | -0.704 (inactive) | 0.25 (inactive) | 0.0332 (inactive) | -0.592 | 0.564
6 | CCCC[C@@H]1C[C@H]1[C@@H](NC(=O)c1ccco1)c1ccccc1 | -2.22 | -0.252 | -2.22 | -3.27 | -4.74 | -3.6 | -1.27 (inactive) | -0.759 | -2.24 | 2.55 (inactive) | 1.39 | -3.05 (inactive) | 0.757 (inactive) | -1.19 (inactive) | -0.195 (inactive) | 0.586 (inactive) | -0.9 (inactive) | -0.569 (inactive) | 0.0092 | 0.171
7 | COCCn1c(C(=O)N(C)C)cc2c1C[C@H]1CN(C(=O)c3ccccc3)[C@@](Cc3ccc(F)cc3)(C(=O)OC)[C@@H]21 | 0.428 | -0.687 | 0.684 | -0.259 | -0.362 | 0.938 | -0.499 (inactive) | 0.172 | -0.929 | -0.774 (inactive) | -0.473 | 0.717 (inactive) | -0.665 (inactive) | -0.0005 (inactive) | 0.535 (inactive) | 1.02 (inactive) | 0.0751 (inactive) | 0.223 (inactive) | -0.38 | 0.0447
8 | O=C1OCCC=C[C@H]2OC34C=CCN(CCN5CCOCC5)C(=O)[C@H]3N(CCO)C(=O)[C@@H]4C12 (stereo not given in full) | -0.53 | -0.246 | -0.209 | 0.471 | -0.253 | -0.659 | -0.293 (inactive) | -0.578 | -0.47 | -0.948 (inactive) | -0.0535 | -0.663 (inactive) | -1.45 (inactive) | -1.85 (inactive) | 0.0962 (inactive) | -0.249 (inactive) | -1.14 (inactive) | -0.99 (inactive) | -0.6 | 0.0264
9 | O=C1C2C=CC(C(O)c3ccc(Br)cc3)N(n3cnnc3)C2C(=O)N1Cc1ccccc1 (stereo not given) | -1.71 | -1 | -3.58 | -0.496 | -3.99 | -0.422 | 0.633 (inactive) | -0.212 | 0.00374 | 0.0637 (inactive) | -0.009 | -17.1 (active) | -0.381 (inactive) | -1.37 (inactive) | -0.184 (inactive) | -23 (active) | -0.999 (inactive) | -1.96 (inactive) | -0.396 | 1.33
